About 79,000 compounds went through this panel and 15% of them were active in at least one assay; those are over-represented in the sample as a whole. A number with no mark means an inactive call. Calls of active or inactive are those of the source. No stated cut-off is given here; in the data, active means growth inhibition above about 70%; inactive means the rest. Where a SMILES comes first, the peptide text is derived from it. The star is where a group is joined. Cbz = O=C(OCc1ccccc1)*; OBn = c1ccc(CO*)cc1

The nature of assay [1]: NCI Yeast Anticancer Drug Screen. Data for the rad50 strain (AID 155).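 Further: 0% = growth of vehicle-only cultures of the same strain.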 As to conditions: S. cerevisiae rad50 strain growth inhibition, active compounds read high; at 50.0 µM unless noted. Summed up:
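Cells are treated with compound, grown, and their growth is then scored against vehicle-only cultures of the same repair-deficient yeast strain.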

Assay [2] is described as follows: NCI Yeast Anticancer Drug Screen. Data for the mec2-1 strain (AID 157). As to conditions: S. cerevisiae mec2-1 strain, active compounds read high; at 50.0 µM unless noted. The method in brief: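 Each compound was tested on mec2-1 yeast, a strain altered in DNA damage repair or cell cycle control. Growth inhibition is reported relative to vehicle.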
A short description of assay [3]: NCI Yeast Anticancer Drug Screen. Data for the sgs1 mgt1 strain (AID 161).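 Further: 0% = growth of cultures given vehicle only.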 The conditions noted are these: S. cerevisiae sgs1 mgt1 strain, active compounds read high; at 50.0 µM unless noted. Summed up:
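Read-out: growth inhibition vs vehicle controls. Cells: mutant yeast strain deficient in DNA damage repair.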

A short description of assay [4]: NCI Yeast Anticancer Drug Screen. Data for the cln2 rad14 strain (AID 165).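 Further: 0% = growth equal to vehicle treated cultures.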 As to conditions: S. cerevisiae cln2 rad14 strain, active compounds read high; at 50.0 µM unless noted. Summed up: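 Test compounds were added to cln2 rad14 yeast cultures; inhibition of growth was then determined by comparison with vehicle treatment.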
Assay [5] can be described thus: NCI Yeast Anticancer Drug Screen. Data for the bub3 strain (AID 167). The conditions noted are these: S. cerevisiae bub3 mutant strain, active compounds read high; at 50.0 µM unless noted. The method in brief: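 Part of a panel of yeast mutants defective in DNA damage repair or cell cycle regulation. Each strain is grown with compound, and inhibition is calculated relative to solvent-treated cultures.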

The nature of assay [6]: NCI Yeast Anticancer Drug Screen. Data for the mlh1 rad18 strain (AID 175). The conditions noted are these: S. cerevisiae mlh1 rad18 strain growth inhibition, active compounds read high; at 50.0 µM unless noted. The method in brief: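 Inhibition values reflect reduced growth of mutant yeast versus vehicle-treated controls following compound exposure; the mutations affect DNA damage repair.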

For the compound `CSc1ccc(C(C)=O)cc1`, the growth inhibition is 13.6% in assay [1]; 5.9% in assay [2]; 5.95% in assay [3]; 4.6% in assay [4]; 1.55% in assay [5]; 3% in assay [6].

On to `Cc1ccc(C)n1-n1c(Cc2ccc(Cl)cc2)n[nH]c1=O`, for which the growth inhibition in assay [1] was 8.5%; in assay [2], 3.05%; in assay [3], 16%; in assay [4] it was 8.05%; in assay [5], -4.4%; in assay [6], 13.1%.

As to `O=C1/C(=C/c2ccccc2)CCC2CCCCC12` (stereo not given), the growth inhibition is 22.1% in assay [1]; -0.95% in assay [2]; -0.8% in assay [3]; -24.9% in assay [4]; -20.1% in assay [5]; 14.4% in assay [6].

For `O=c1ccc2ccc3[nH]onc3c2c1`, the growth inhibition was 10.2% in assay [1]; -12.6% in assay [2]; -5.85% in assay [3]; -48.8% in assay [4]; -26.4% in assay [5]; -2.2% in assay [6].

With `CCOC(=O)[C@H]1Nc2c(cccc2[N+](=O)[O-])C2c3ccccc3CC21` (stereo not given in full), the growth inhibition is 48.5% in assay [1]; 1.55% in assay [2]; 8.6% in assay [3]; 25.3% in assay [4]; 9.5% in assay [5]; 13.6% in assay [6].

On to `COC(=O)CCC(=O)Nc1cc(C)ccc1C`, for which the growth inhibition is -6.3% in assay [1]; -19.9% in assay [2]; -7.6% in assay [3]; 4.5% in assay [4]; -2.25% in assay [5]; -12.2% in assay [6].

For `COC1=C2CC(C)CC(OC)C(O)C(C)/C=C(\C)C(OC(N)=O)C(OC)/C=C\C=C(/C)C(=O)NC(=C(/C=N/N(C)C)C1=O)C2=O` (stereo not given), the growth inhibition in assay [1] was -11.3%; in assay [2], -63.5%; in assay [3] it was -35%; in assay [4] it was 3.5%; in assay [5] it was -16.9%; in assay [6] it was -25.8%.

Turning to `CCOC(=O)C(Cc1ccccc1)NC(=O)c1ccc(N=NN(C)C)cc1` (stereo not given), the growth inhibition in assay [1] is -19.8%; in assay [2], -31.7%; in assay [3], -37.2%; in assay [4], -8.15%; in assay [5], 6.65%; in assay [6] it was -29.6%.

`NC(=S)c1cccc(OCCc2ccccc2)c1`: the growth inhibition in assay [1] is 97.7% (active); in assay [2], 99.4% (active); in assay [3] it was 99% (active); in assay [4], 96.3% (active); in assay [5], 99.2% (active); in assay [6], 98.7% (active).

Regarding `O=c1oc(-c2ccc([N+](=O)[O-])cc2)nc2cc(Cl)ccc12`, the growth inhibition was 17.8% in assay [1]; 9.15% in assay [2]; 44.7% in assay [3]; 8.85% in assay [4]; 44.9% in assay [5]; 18.6% in assay [6].

With `O=C(O)CC(O)(CC(=O)O)C(=O)O`, the growth inhibition is 25% in assay [1]; 17.9% in assay [2]; -19.6% in assay [3]; 3.65% in assay [4]; -0.25% in assay [5]; 9.25% in assay [6].

In the case of `CC1(C)OC2COC(OCc3ccccc3)C(OCc3ccccc3)C2O1` (stereo not given), the growth inhibition in assay [1] is 17.4%; in assay [2], 8.1%; in assay [3] it was 26.8%; in assay [4], 7.35%; in assay [5] it was -8.7%; in assay [6] it was 19%.

With `O=C(c1ccccc1)N1c2ccc([N+](=O)[O-])cc2Sc2cc([N+](=O)[O-])ccc21`, the growth inhibition in assay [1] is 16.7%; in assay [2], -3.45%; in assay [3] it was 33.6%; in assay [4] it was 8.35%; in assay [5], -10.7%; in assay [6], 13.1%.

Take `O=P(CSCCO)(c1ccccc1)c1ccccc1`: the growth inhibition in assay [1] was -23.6%; in assay [2] it was -21.9%; in assay [3], -13.4%; in assay [4], -6.3%; in assay [5], -11.9%; in assay [6], -36.7%.

Take `CCCOC(=O)C1C(=O)CC(c2ccccc2)C1c1ccccc1` (stereo not given): the growth inhibition in assay [1] is 1.95%; in assay [2], -2.05%; in assay [3], 1.3%; in assay [4], -4.15%; in assay [5] it was 1.25%; in assay [6], -0.4%.

For `COc1ccc2nc3cccc([N+](=O)[O-])c3c(NC(C)CN(C)C)c2c1` (stereo not given), the growth inhibition in assay [1] is 52%; in assay [2], 35.9%; in assay [3], 54.1%; in assay [4], 64.3%; in assay [5], 26.4%; in assay [6] it was 42.9%.

As to `N#CCCOc1ccc(N)cc1`, the growth inhibition in assay [1] is 0.55%; in assay [2], -5.2%; in assay [3] it was 7.15%; in assay [4], 3.75%; in assay [5] it was 8.65%; in assay [6], 17.6%.

Take `COC(=O)C(Cc1ccc(O)cc1)NC(=O)C(CC(=O)OCc1ccccc1)NC(=O)OCc1ccccc1` (stereo not given) (Cbz-Asp(OBn)-Tyr-OMe; configuration not given here): the growth inhibition in assay [1] is -11.3%; in assay [2], -5.95%; in assay [3], -0.7%; in assay [4], -3.45%; in assay [5], -21.4%; in assay [6], 0.55%.

Turning to `CCOC(=O)C1CC1`, the growth inhibition is -9.65% in assay [1]; -39.5% in assay [2]; 1% in assay [3]; 0.05% in assay [4]; -9.75% in assay [5]; -2.7% in assay [6].

As to `CC1=C(CCC(=O)O)c2cc3nc(cc4[nH]c(cc5[nH]c(cc1n2)c(C)c5C1CC1C(=O)O)c(C)c4C1CC1C(=O)O)C(C)=C3CCC(=O)O` (stereo not given), the growth inhibition in assay [1] was 0.35%; in assay [2], 22.4%; in assay [3] it was 30.3%; in assay [4], -0.6%; in assay [5], 13.2%; in assay [6], 25.1%.

Values taken from PubChem BioAssay (NCI).
